Screen size: about 360,000 compounds; about 2,100 (0.58%) were called active. Many of the other results were omitted from the sample, so actives are more common in it than they were. Unmarked numbers belong to inactive results.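 The calls were made as follows: active = inhibition above a per-plate cutoff, the mean of that plate's test compounds plus 3 SD (cut at about 27% in these data); inactive = the rest.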
Target: Muscarinic acetylcholine receptor M5 (Homo sapiens) (UniProt P08912)
Assay: CHRM5 blockers of acetylcholine calcium response – CHO cells, Fluo-8 calcium fluorescence, primary screen (AID 624040);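 also: 0% = acetylcholine EC80 with DMSO and 100% = DMSO without agonist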
Conditions: CHO-hM5 cells, ACh EC80, at 3 µM, stronger effect = higher value

Muscarinic acetylcholine receptor M5 (Homo sapiens), sequence (P08912 whole entry, looked up): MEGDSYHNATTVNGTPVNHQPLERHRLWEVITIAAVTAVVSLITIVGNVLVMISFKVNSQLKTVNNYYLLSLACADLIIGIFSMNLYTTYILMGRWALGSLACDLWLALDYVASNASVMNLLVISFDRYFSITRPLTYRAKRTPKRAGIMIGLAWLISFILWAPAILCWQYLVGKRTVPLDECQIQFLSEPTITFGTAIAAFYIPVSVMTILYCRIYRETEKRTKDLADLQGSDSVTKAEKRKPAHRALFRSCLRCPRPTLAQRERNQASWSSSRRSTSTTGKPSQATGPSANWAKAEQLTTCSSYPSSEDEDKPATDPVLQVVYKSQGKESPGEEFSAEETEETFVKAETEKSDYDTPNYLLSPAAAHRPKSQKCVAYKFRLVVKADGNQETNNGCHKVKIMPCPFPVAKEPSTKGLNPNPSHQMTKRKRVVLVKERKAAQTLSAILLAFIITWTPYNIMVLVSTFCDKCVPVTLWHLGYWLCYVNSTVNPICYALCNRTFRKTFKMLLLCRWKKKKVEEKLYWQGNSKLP

Compound | inhibition
C[C@@H](CN1CCC[C@H]1CN1C(N)=NC[C@@H]1Cc1ccccc1)N1C[C@@H](Cc2ccccc2)N(CCCC2CCCC2)C1=N | 28.9% (active)
S=C(NCCCc1ccccc1)Nc1ccc(Br)cc1 | 27.8% (active)
COc1cccc(-n2c(N)cc(=O)nc2SCC(=O)Nc2cc(C)on2)c1 | -11.3%
CCOc1ccc(-n2c(SCC(=O)NC3CCS(=O)(=O)C3)nnc2-c2cccnc2)cc1 (stereo not given) | 0.02%
CCCCn1nnnc1C(c1ccccc1)N1CCN(c2ccccc2OC)CC1 (stereo not given) | 2.03%
COCCn1c(SCC(=O)Nc2cc(OC)ccc2OC)nc2c(c1=O)SC(C)C2 (stereo not given) | 3.68%
O=C(Cc1ccc(Cl)cc1)NC(=S)Nc1ccccc1O | 64.5% (active)
CCOC(=O)c1cccnc1NC(=O)c1ccncc1 | 4.86%
Cc1ccccc1CSc1nnc(-c2ccccn2)n1N | -0.16%
N#C/C=C\Oc1ccc(Cl)cc1N | 1.41%
Cc1cc2oc(=O)cc(CN3CCN(S(=O)(=O)c4cccs4)CC3)c2cc1C(C)C | 6.3%
Cc1cc(C(=O)N2CCN(c3ccccn3)CC2)c(C)o1 | -9.14%
CC(=O)OCC(COC(C)=O)OC(C)=O | -2.99%
O=C(COC(=O)c1ccc(N2CCCC2=O)cc1)c1ccc(OC(F)F)cc1 | 6.05%
O=C(c1cc(COc2c(F)cccc2F)on1)N1CCSCC1 | -3.86%
Cc1onc(-c2ccccc2)c1-c1nnc(COC(=O)c2ccc(N(C)C)cc2)o1 | 66.8% (active)
CC(C)CC(=O)NC(=S)NNC(=O)c1cccc([N+](=O)[O-])c1 | 32.7% (active)
CCN(C(=O)CSc1nnnn1-c1ccc(OC)cc1)C1CCS(=O)(=O)C1 (stereo not given) | 12.8%
C=CCSc1nsc(NC(=O)Nc2cccc(C(C)=O)c2)n1 | 21.8%
COc1cccc(CNc2nc3cc(-c4csc5ccccc45)sc3c(=O)n2C)c1 | 2.12%
COC(=O)CN(C(=S)Nc1ccc(Cl)cc1)C1CC(=O)N(c2ccc(OC)cc2)C1=O (stereo not given) | 11.6%
COc1cccc(COC(=O)C2CCN(S(=O)(=O)c3ccc(Cl)cc3)CC2)c1OC | 10.6%
Cc1cc(-c2ccc(S(=O)(=O)N3CCN(c4cccc(C(F)(F)F)c4)CC3)s2)on1 | 53.9% (active)
CCCCC(C(=O)NC(C)(C)C)N(Cc1ccccc1)C(=O)c1snc(C(N)=O)c1N (stereo not given) | -2.14%
CC(C)c1ccc(/C=C2\NC(=O)NC2=O)cc1 | -18.6%

— PubChem BioAssay AID624040 (The Scripps Research Institute Molecular Screening Center, 2012)
